Test [1] can be described thus: binders of probe aFSTL3 on microarray, primary screen, stem cell growth factor project, biochemical, small-molecule microarray, fluorescence 635/667 (AID 1064).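 Also: measures binding of the biotinylated anti-FSTL3 antibody to printed compounds.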 As to conditions: higher = more signal.
A short description of test [2]: binders from COS7 lysate, DM2A8 probe, primary screen, torsin A project, cell lysate, small-molecule microarray, fluorescence 635/667 (AID 1065). As to conditions: higher = more signal, COS7 lysate expressing mutant human TOR1A.
A short description of test [3]: binders of probe aFGF2 on microarray, primary screen, stem cell growth factor project, biochemical, small-molecule microarray, fluorescence 635/667 (AID 1067).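 Also: measures binding of biotinylated aFGF2 protein to printed compounds on slides; z-score merges feature fluorescence and signal-to-noise across triplicate slides.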 As to conditions: higher = more signal.
Test [4] in a line: binders of probe aFGF10 on microarray, primary screen, stem cell growth factor project, biochemical, small-molecule microarray, fluorescence 635/667 (AID 1071).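 Also: score merges 667 nm spot intensity and signal to noise from triplicate slides.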 The note with it: higher = more signal.
In test [5] the target is Neurogenic locus notch homolog protein 2 (Homo sapiens) (UniProt Q04721). Description: Notch2 binders on small-molecule microarrays, primary screen, biochemical, small-molecule microarray, 635 nm fluorescence, stem cell growth factors (AID 1073). As to conditions: Notch2 binding, higher = more signal.
The target of test [6] is Pro-neuregulin-1, membrane-bound isoform (Homo sapiens) (UniProt Q02297). Nature of the test: NRG1 binders on small-molecule microarrays, primary screen, psychiatric disease protein project, biochemical, small-molecule microarray, fluorescence 635/667 (AID 1075).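 Also: score combines 667 nm spot fluorescence with signal to noise.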 As to conditions: NRG1 binding, 635 nm fluorescence, higher = more signal.
The test system of test [7] is Neuregulin-1 EGF-like domain. Nature of the test: binders of neuregulin-1 EGF-like domain, primary screen, biochemical, small-molecule microarray, 635 nm fluorescence (AID 1081).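 Also: binding of the protein to compounds printed on small-molecule microarray slides.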 As to conditions: small-molecule microarray binding, higher = more signal.
The nature of test [8]: FRG1 promoter luciferase signal modulators, primary screen, FRG1 inhibition for FSHD, cell-based, C2C12 myotubes, firefly/Renilla luciferase, luminescence (AID 1084). As to conditions: higher = more signal, called active from +8 up or from −8 down.
Test [9] in a line: binders of probe aFST on microarray, primary screen, stem cell growth factor project, biochemical, small-molecule microarray, fluorescence 635/667 (AID 1086).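 Also: score merges 667 nm fluorescence with signal-to-noise of each printed compound spot.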 As to conditions: higher = more signal.
Test [10] in a line: binders of probe aHhip on microarray, primary screen, stem cell growth factor project, biochemical, small-molecule microarray, fluorescence 635/667 (AID 1087).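 Also: score merges spot fluorescence at 667nm with spot signal to noise ratio.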 As to conditions: higher = more signal.

The source made the active and inactive calls.

Sequence of Neurogenic locus notch homolog protein 2 (Homo sapiens) (Q04721 whole entry, looked up, canonical isoform): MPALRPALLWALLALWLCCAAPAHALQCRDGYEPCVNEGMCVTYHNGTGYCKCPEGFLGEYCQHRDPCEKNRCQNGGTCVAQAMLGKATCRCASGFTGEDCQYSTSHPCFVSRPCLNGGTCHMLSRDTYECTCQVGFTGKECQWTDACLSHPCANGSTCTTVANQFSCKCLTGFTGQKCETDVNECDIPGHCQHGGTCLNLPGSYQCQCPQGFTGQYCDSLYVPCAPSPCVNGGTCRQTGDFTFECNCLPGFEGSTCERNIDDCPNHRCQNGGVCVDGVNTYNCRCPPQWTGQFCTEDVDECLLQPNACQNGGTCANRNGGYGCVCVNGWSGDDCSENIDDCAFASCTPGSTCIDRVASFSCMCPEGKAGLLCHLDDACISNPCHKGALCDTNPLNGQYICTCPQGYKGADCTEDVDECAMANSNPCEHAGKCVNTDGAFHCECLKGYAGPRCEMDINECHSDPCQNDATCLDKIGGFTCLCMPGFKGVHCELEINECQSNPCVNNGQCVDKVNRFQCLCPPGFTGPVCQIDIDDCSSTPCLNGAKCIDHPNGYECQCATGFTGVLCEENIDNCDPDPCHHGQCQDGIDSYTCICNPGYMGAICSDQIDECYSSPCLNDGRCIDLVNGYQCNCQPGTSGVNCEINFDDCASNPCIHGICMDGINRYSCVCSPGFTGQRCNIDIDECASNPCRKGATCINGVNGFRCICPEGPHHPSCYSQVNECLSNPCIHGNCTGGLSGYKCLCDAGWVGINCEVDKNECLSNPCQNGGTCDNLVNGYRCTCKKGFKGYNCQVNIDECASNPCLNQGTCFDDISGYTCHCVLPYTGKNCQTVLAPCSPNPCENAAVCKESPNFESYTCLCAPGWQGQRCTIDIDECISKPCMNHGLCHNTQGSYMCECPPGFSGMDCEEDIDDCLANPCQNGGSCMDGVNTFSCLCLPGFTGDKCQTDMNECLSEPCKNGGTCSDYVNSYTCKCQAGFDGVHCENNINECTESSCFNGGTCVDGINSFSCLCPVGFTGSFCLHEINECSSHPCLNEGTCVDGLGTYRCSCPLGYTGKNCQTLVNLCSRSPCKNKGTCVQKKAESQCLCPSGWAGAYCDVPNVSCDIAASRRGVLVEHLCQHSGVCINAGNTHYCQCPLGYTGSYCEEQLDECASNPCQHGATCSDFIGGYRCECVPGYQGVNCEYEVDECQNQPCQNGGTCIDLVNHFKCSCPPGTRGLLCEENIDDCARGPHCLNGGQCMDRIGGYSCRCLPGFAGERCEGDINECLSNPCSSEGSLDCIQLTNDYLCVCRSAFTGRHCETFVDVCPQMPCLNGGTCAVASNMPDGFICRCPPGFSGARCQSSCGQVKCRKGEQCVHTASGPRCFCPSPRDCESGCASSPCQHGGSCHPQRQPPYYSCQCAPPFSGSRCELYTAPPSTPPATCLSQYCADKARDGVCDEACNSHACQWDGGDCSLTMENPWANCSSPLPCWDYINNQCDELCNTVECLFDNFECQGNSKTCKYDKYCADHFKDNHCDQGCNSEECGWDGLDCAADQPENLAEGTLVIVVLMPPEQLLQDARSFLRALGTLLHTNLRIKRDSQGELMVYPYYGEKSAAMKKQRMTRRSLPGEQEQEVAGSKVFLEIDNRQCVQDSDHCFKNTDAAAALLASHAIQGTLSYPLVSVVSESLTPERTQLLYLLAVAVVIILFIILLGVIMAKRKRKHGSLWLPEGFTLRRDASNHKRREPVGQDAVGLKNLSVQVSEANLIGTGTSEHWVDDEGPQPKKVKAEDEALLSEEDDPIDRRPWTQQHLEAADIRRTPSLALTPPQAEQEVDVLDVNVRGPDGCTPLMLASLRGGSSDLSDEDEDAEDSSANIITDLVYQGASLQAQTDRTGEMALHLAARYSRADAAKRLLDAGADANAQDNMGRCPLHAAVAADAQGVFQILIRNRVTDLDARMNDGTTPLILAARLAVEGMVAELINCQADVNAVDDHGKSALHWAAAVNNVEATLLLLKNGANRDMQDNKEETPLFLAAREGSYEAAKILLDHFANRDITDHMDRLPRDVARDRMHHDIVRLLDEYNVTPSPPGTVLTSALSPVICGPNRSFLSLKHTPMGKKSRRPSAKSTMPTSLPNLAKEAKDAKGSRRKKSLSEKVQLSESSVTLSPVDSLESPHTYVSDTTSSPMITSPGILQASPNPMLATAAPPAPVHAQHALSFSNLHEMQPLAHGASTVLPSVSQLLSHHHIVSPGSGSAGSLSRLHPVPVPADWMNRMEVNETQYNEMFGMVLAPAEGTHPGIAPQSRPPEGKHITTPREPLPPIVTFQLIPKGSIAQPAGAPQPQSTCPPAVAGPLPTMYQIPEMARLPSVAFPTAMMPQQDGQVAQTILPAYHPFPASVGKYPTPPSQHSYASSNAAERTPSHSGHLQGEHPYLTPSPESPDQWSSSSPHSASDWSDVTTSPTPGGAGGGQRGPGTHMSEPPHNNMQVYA
Sequence of Pro-neuregulin-1, membrane-bound isoform (Homo sapiens) (Q02297 whole entry, looked up, the tested form may be a part, canonical isoform): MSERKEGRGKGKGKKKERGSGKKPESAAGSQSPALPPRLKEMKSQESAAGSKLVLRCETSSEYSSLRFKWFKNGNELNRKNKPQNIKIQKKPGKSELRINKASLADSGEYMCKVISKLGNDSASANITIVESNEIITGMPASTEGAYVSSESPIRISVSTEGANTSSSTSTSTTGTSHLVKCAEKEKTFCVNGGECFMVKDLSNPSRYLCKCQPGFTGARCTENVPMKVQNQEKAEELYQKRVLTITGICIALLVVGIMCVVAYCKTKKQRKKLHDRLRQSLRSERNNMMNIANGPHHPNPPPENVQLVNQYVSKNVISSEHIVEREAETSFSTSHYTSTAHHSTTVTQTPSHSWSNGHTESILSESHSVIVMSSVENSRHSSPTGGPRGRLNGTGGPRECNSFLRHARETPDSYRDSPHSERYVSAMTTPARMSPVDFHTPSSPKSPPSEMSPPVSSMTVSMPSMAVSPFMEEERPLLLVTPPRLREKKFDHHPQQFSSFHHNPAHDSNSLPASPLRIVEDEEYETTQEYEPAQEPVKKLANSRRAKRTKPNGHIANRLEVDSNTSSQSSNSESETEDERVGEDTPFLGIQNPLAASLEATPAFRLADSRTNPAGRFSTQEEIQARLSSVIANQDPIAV

`COCCCNC(=O)[C@@]1(Cc2ccccc2)N=C(c2ccc(OCCCO)cc2)O[C@H]1c1ccccc1CN=[N+]=[N-]`: the composite z-score was 0.988 in [1]; 1.35 in test [2]; 0.0762 in [3]; 0.806 in test [4]; 1.25 in test [5]; 1.74 in test [6]. For the same molecule, the results for the composite z-score in test [7], in [9] and in [10] were 1.11, 1.54 and -0.194, respectively. Further, the z-score in [8] was -0.989 (inactive).
As for `COc1ccccc1CN1C(=O)c2ccccc2[C@@]2(Cc3ccccc3N(CCCN(C)C)C2=O)[C@@H]1c1ccc(CO)cc1`, the composite z-score in test [1] was -0.302; in test [2] it was -0.252; in [3] it was -0.0396; in [4], -0.0231; in [5] it was 0.137; in test [6], -0.141. In addition, the figures for the composite z-score in test [7], in test [9] and in test [10] were 0.0968, -0.201 and -0.0645, respectively. In test [8], the z-score was 0.0544 (inactive).
As for `NCCCCCNC(=O)[C@H]1C[C@H]2C(=O)N[C@@H](Cc3ccccc3)C(=O)N2[C@H]1c1cccc(OCCO)c1`, the composite z-score in test [1] came to 2.24; in [2], 0.387; in test [3], 0.0364; in [4] it was 0.116; in test [5] it was 0.352; in [6], 2.05. In addition, the values for the composite z-score in [7], in test [9] and in [10] were 0.408, 1.04 and 0.705, respectively. Moreover, the z-score in test [8] was 1.27 (inactive).
For the molecule `O=C1OCCC=C[C@H]2OC34C=CCN(c5ccc(Cl)cc5)C(=O)[C@H]3N(CCCO)C(=O)[C@@H]4C12` (stereo not given in full), the composite z-score is 0.189 in test [1]; -0.771 in test [2]; -0.104 in test [3]; -0.144 in test [4]; -0.678 in [5]; -0.602 in test [6]. For the same molecule, the composite z-score was -0.366 in test [7], -0.155 in test [9] and -0.236 in test [10]. Besides, in [8], the z-score is 0.923 (inactive).
With `CC(C)[C@@H](C(=O)O)n1cc(C2(O)CCCCC2)nn1`, the composite z-score in [1] is -0.401; in test [2], -0.938; in test [3], -0.183; in [4], 0.78; in test [5], 0.63; in test [6], 0.394. Moreover, the composite z-score in test [7] is 0.451; in [9] it was 0.27; in [10] it was -0.218. In addition, in test [8], the z-score is 0.356 (inactive).
Consider `CCCC(=O)N(CCc1c[nH]c2ccccc12)[C@@H]1CC(C(=O)NCCO)=C[C@H](Oc2c(I)cc(CO)cc2OC)[C@H]1O`, for which the composite z-score is -0.279 in test [1]; 0.809 in test [2]; -0.0692 in test [3]; 0.187 in [4]; -0.11 in [5]; -0.0724 in test [6]. The composite z-score is 0.315 in [7], -0.0945 in [9] and -0.214 in [10]. The z-score in test [8] was -0.667 (inactive).
`O=C1OCCC=C[C@H]2OC34C=CCN(Cn5nnc6ccccc65)C(=O)[C@H]3N(CCO)C(=O)[C@@H]4C12` (stereo not given in full): the composite z-score in test [1] was -0.254; in test [2], -0.4; in test [3] it was -0.219; in test [4] it was -0.308; in [5], -1.06; in test [6], 0.0802. The composite z-score was 1.13 in test [7], -0.8 in test [9] and -0.226 in test [10]. For the same molecule, the z-score in [8] was 0.684 (inactive).
In the case of `Cc1ccc(S[C@]2(C(=O)O)CC(=O)N(C(C)C)[C@@H]2c2ccc(CO)cc2)cc1`, the composite z-score is 0.125 in test [1]; 0.552 in test [2]; -0.172 in test [3]; -0.0563 in test [4]; -0.445 in test [5]; -0.226 in test [6]. Moreover, the composite z-score in test [7] is 0.751; in test [9] it was -0.735; in test [10], -0.189. The z-score in [8] was -0.175 (inactive).
For the molecule `C#CCNCc1ccccc1`, the composite z-score in [1] was -0.443; in [2], 0.0591; in test [3] it was -0.114; in test [4], 0.227; in [5] it was 0.461; in [6] it was -0.358. The values for the composite z-score in test [7], in [9] and in test [10] were 0.0262, -0.115 and -0.236, respectively. For the same molecule, the z-score in [8] was 0.938 (inactive).
`Cc1c(NC(=O)/C(C#N)=C/c2cccc([N+](=O)[O-])c2)c(=O)n(-c2ccccc2)n1C`: the composite z-score in test [1] is -0.365; in test [2] it was 0.322; in [3], -0.112; in test [4], 0.0969; in test [5] it was 1.01; in test [6], 1.41. The composite z-score in test [7] was 1.05; in test [9], -0.0089; in test [10] it was -0.0994. Also, in test [8], the z-score was 0.807 (inactive).
Take `COC(=O)[C@]1(Cc2ccccc2)N=C(c2ccc(OCCCO)cc2)O[C@@H]1c1ccccc1N=[N+]=[N-]`: the composite z-score in [1] was -0.186; in test [2], 0.179; in [3], -0.0268; in test [4], -0.13; in test [5] it was 0.473; in [6] it was 0.314. Besides, the composite z-score in test [7] is 0.764; in test [9] it was 0.551; in [10] it was 0.0373. Moreover, the z-score in test [8] was 4.51 (inactive).

Source of the values: PubChem BioAssay.
